Consider seven molecules from PubChem BioAssay (Tox21).

A number with no mark means an inactive call. Inconclusive results are not listed. The source made the active and inactive calls. Unless noted, calls come from the whole dose curve.

The nature of assay [1]: Nuclear factor erythroid 2-related factor 2/antioxidant responsive element (Nrf2/ARE) small molecule agonists: qHTS cell viability counter screen in human keratinocytes (AID 1919968; active = well fitted curve in the direction sought with a large enough effect in the repeat runs; an effect the other way counts as inactive or inconclusive; note: nearly all actives have a fitted effect of over 55% in size). The method in brief:
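Measured as CellTiter-Fluor fluorescence, this readout tracks cytotoxicity in the same wells as the ARE-luciferase screen. HaCaT reporter cells (1,500/well) received compounds after a 5 h pre-incubation and were exposed for 23 h.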
(qHTS replaces the single test concentration by a dilution series.)

Assay [2] is described as follows: Nuclear factor erythroid 2-related factor 2/antioxidant responsive element (Nrf2/ARE) small molecule agonists: luciferase reporter gene qHTS assay in human keratinocytes (AID 1919969; note: nearly all actives have a fitted effect of over 35% in size). (A reporter such as luciferase makes a cellular process visible.)
In assay [3] the target is Gonadotropin-releasing hormone receptor (Homo sapiens) (UniProt P30968). Description: Human gonadotropin-releasing hormone receptor (GnRHR) small molecule agonists, calcium flux assay in GnRHR-HEK293 cells (AID 1920063). Note: nearly all actives have a fitted effect of over 35% in size. In short, it runs like this: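 Fluorescence kinetics (480 nm excitation, 540 nm emission; 3 min, 1 s steps) report calcium mobilisation in human GnRHR-HEK293 cells in agonist mode. Dye incubation: 1 h, 37 C.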
Sequence of Gonadotropin-releasing hormone receptor (Homo sapiens) (P30968 whole entry, looked up): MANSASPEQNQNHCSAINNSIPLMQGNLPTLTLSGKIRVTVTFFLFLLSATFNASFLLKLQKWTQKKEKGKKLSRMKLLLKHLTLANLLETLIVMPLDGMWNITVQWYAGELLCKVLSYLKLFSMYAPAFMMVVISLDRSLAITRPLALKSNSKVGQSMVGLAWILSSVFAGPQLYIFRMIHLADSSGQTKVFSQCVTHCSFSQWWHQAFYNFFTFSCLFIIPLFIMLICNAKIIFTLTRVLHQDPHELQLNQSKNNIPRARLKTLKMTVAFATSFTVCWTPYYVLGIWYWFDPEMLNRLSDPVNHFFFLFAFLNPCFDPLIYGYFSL
In general terms: Calcium flux is commonly read through the fluorescence of an indicator in the cells.

Assay [4] concerns the target KiSS-1 receptor (Homo sapiens) (UniProt Q969F8). As to the kind of experiment: Human kisspeptin (KISS1R) small molecule agonists, calcium flux assay in KISS1R-HEK293 cells (AID 1920064; active = well fitted curve in the direction sought with a large enough effect in the repeat runs; an effect the other way counts as inactive or inconclusive). The method in brief: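 Measures KISS1R agonism through calcium-sensitive dye fluorescence in stably transfected HEK293 cells, read for 3 min after pin-tool compound delivery; 15-point titrations in triplicate.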

Assay [5] can be described thus: G protein-coupled receptor (GPCR) small molecule agonists, calcium flux assay: HEK293 wild type cell line counter screen (AID 1920065). The method in brief: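 Readout: fluorescence at 480 nm excitation/540 nm emission, sampled at 1 s intervals for 3 min. Cells had been cultured 18 h, then dye-loaded 1 h at 37 C before compound or ATP addition.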
Assay [6] in a line: p53 small molecule agonists, cell-based qHTS assay with human liver microsomes (AID 1963577).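 Note: p53 response element beta-lactamase reporter cells with liver microsomes plus NADPH.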 The method in brief:
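Metabolically competent format: test substances, human liver microsomes and NADPH (both 0.5 mg/mL final) incubated with p53RE-bla cells 16 h at 37 C. Beta-lactamase reporter signal then quantified by fluorescence.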

The nature of assay [7]: p53 small molecule agonists, cell-based qHTS assay with rat liver microsomes (AID 1963578). In short, it runs like this: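 Each plate received p53RE-bla cells, then compound, then rat liver microsomes and NADPH (both 0.5 mg/mL final). Plates were held 16 h at 37 C, and beta-lactamase activity was detected with LiveBLAzer over 2 h.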
Assay [8] can be described thus: p53 small molecule agonists, cell-based qHTS assay with human liver microsomes: qHTS cell viability counter screen (AID 1963579). Note: nearly all actives have a fitted effect of over 45% in size. Note: potency is the fitted concentration of half-maximal effect. In short, it runs like this:
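Tox21 library compounds, delivered from DMSO stocks, were tested on p53RE-bla cells together with 0.5 mg/mL human liver microsomes and 0.5 mg/mL NADPH (final) over 16 h at 37 C; CellTiter-Glo luminescence served as the cytotoxicity measure.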

Assay [9] is described as follows: p53 small molecule agonists, cell-based qHTS assay with rat liver microsomes: qHTS cell viability counter screen (AID 1963580). Note: nearly all actives have a fitted effect of over 45% in size. In short, it runs like this: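 p53RE-bla HCT-116 cells (4,000/well) rested 5 h at 37 C, then given Tox21 compounds in DMSO with rat liver microsomes (0.5 mg/mL final) plus NADPH (0.5 mg/mL final) for 16 h at 37 C. Viability read by CellTiter-Glo luminescence after 30 min at room temperature.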

Assay [10] is described as follows: p53 small molecule agonists, cell-based qHTS assay: qHTS cell viability counter screen (AID 1963581). Note: nearly all actives have a fitted effect of over 45% in size. In short, it runs like this: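 In the same plates used for the p53 bla reporter, HCT-116 cells given compounds for 16 h at 37 C received CellTiter-Glo; luminescence was recorded 30 min later at room temperature.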
Assay [11] deals with 5-hydroxytryptamine receptor 2A (Homo sapiens) (UniProt P28223). Description: 5-hydroxytryptamine receptor 2A (HTR2A) small molecule agonists, cell-based qHTS assay (AID 1963587). Note: nearly all actives have a fitted effect of over 30% in size. In short, it runs like this: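 HTR2A-CHO cells, plated 18 h at 37 C/5% CO2, dye-loaded 1 h at 37 C; compounds in DMSO added by pin tool (agonist mode). Intracellular calcium flux read as kinetic fluorescence on FDSS over 2 min at 1 s intervals.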
Sequence of 5-hydroxytryptamine receptor 2A (Homo sapiens) (P28223 whole entry, looked up): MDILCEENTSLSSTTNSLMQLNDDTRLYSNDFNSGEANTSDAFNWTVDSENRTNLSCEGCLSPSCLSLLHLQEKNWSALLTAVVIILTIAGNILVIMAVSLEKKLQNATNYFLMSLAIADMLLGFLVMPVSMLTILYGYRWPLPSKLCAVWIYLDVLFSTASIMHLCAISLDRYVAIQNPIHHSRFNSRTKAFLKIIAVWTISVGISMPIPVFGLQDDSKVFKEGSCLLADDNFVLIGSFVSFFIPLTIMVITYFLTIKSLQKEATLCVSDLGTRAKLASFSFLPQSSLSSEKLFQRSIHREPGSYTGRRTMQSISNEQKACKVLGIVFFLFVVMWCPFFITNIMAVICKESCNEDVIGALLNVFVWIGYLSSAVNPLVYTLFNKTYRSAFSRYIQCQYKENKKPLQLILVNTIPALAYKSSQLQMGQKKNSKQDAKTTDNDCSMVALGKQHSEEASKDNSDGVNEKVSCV

The target of assay [12] is Muscarinic acetylcholine receptor M1 (Homo sapiens) (UniProt P11229). Description: Cholinergic receptor muscarinic 1 (CHRM1) small molecule antagonists, cell-based qHTS assay (AID 1963588). Note: nearly all actives have a fitted effect of over 40% in size. In short, it runs like this: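 CHRM1-CHO calcium-flux assay, antagonist mode. Cells were seeded 18 h, dye-loaded 1 h at 37 C and given compound for 5 min at RT, then acetylcholine was added at 50nM. FDSS fluorescence was read 3 min; 15 concentrations, three runs.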
Sequence of Muscarinic acetylcholine receptor M1 (Homo sapiens) (P11229 whole entry, looked up): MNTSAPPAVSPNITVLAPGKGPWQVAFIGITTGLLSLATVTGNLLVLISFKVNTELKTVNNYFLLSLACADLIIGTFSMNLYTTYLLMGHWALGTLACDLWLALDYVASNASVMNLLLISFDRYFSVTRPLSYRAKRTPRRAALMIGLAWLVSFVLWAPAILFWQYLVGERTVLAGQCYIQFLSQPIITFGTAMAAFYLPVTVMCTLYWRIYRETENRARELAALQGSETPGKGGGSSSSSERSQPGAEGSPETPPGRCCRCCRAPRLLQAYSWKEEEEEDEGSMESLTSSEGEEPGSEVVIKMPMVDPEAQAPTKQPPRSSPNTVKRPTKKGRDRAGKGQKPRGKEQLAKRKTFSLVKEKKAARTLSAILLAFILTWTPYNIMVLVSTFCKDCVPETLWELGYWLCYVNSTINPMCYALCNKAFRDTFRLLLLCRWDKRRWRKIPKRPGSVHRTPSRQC

The target is the same in assay [13]. As to the kind of experiment: Cholinergic receptor muscarinic 1 (CHRM1) small molecule agonists, cell-based qHTS assay (AID 1963589). Note: nearly all actives have a fitted effect of over 35% in size. In short, it runs like this: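 Each compound was tested at 15 concentrations across three independent runs on dye-loaded CHO cells stably expressing human CHRM1, reading intracellular calcium fluorescence kinetically at 1 sec intervals.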

Assay [14] deals with Beta-2 adrenergic receptor (Homo sapiens) (UniProt P07550). Description: Adrenergic beta2 receptor (ADRB2) small molecule antagonists, cell-based qHTS assay (AID 1963592). For activity change, negative = inhibition: series mostly up to about 92 µM. Note: nearly all actives have a fitted effect of over 50% in size. Note: potency is the fitted concentration of half-maximal effect. The method in brief: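 Cells (CHO, stable ADRB2 overexpression) incubated 18-20hr at 37C; compounds added from DMSO; agonist mix (1nM isoproterenol, 100uM IBMX, 25uM Ro-20-1724) added; 0.5hr RT; d2-cAMP and anti-cAMP-cryptate added; 1hr RT; 665/615 nm read.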
Sequence of Beta-2 adrenergic receptor (Homo sapiens) (P07550 whole entry, looked up): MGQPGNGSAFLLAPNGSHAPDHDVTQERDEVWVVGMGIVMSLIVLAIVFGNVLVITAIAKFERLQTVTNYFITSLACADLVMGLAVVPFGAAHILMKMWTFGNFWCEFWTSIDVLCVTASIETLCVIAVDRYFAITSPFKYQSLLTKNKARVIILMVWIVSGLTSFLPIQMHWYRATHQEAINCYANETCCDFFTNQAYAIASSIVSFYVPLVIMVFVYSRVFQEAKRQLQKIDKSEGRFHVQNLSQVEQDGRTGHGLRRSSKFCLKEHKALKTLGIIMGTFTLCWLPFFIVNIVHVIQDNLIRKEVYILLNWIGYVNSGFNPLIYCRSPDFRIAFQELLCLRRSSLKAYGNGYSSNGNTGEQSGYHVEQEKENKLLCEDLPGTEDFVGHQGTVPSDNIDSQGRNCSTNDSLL

The target is the same in assay [15]. Description: Adrenergic beta2 receptor (ADRB2) small molecule agonists, cell-based qHTS assay (AID 1963593).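 Note: CHO cells stably overexpressing human ADRB2.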 The method in brief:
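CHO cells stably over-expressing ADRB2 were plated overnight at 37C, then dosed with compounds plus a stimulation mix containing 100uM IBMX and 25uM Ro-20-1724 for 0.5hr at room temperature. cAMP was measured by HTRF competition, 1hr.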

For assay [16], the target named is D(2) dopamine receptor (Homo sapiens) (UniProt P14416). As to the kind of experiment: Dopamine D2 receptor (DRD2) small molecule agonists, cell-based qHTS assay (AID 1963594). Note: nearly all actives have a fitted effect of over 35% in size. The method in brief:
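HEK293 cells stably expressing DRD2 were cultured 24 h at 37 C, then given Ro20-1724 (0.1 mM final) and compounds for 10 min at room temperature. NKH477 (200nM) was then added for 30 min. cAMP was read by HTRF.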

Assay [17] shares this target. Description: Dopamine D2 receptor (DRD2) small molecule antagonists, cell-based qHTS assay (AID 1963595; active = well fitted inhibition curve with a large enough effect in the signal ratio in the repeat runs, with a control signal flat; the % refers to the signal ratio). The method in brief: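 HTRF cAMP read-out at 665 and 620 nm emission (340 nm excitation). Antagonist mode: compounds were tested against 12 nM quinpirole in DRD2-HEK293 cells, with 200 nM NKH477 raising cAMP and 0.1 mM Ro20-1724 blocking its breakdown.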
The nature of assay [18]: cAMP Responsive Elements (CRE) small molecule agonists, cell-based qHTS assay (AID 1963590). In short, it runs like this: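 Cell line: CRE-bla HEK 293T; medium DMEM/10% dialyzed FBS/0.1 mM NEAA/1 mM pyruvate/25 mM HEPES; 3 h compound exposure; beta-lactamase FRET readout after 2 h substrate loading at RT.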
A short description of assay [19]: cAMP Responsive Elements (CRE) small molecule antagonists, cell-based qHTS assay (AID 1963591; active = well fitted inhibition curve with a large enough effect in the signal ratio in the repeat runs, not every such curve was filed as active; the % refers to the signal ratio). In short, it runs like this: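 Inhibition of NKH477-driven (0.25 uM final) CRE-beta-lactamase signal in HEK293T cells, 3 h compound exposure at 37 °C, detected by FRET substrate fluorescence.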
Assay [20] concerns the target 5-hydroxytryptamine receptor 2A (Homo sapiens) (UniProt P28223). As to the kind of experiment: 5-hydroxytryptamine receptor 2A (HTR2A) small molecule antagonists, cell-based qHTS assay (AID 1963586). Note: nearly all actives have a fitted effect of over 45% in size. In short, it runs like this: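 Antagonist-mode intracellular calcium assay: DOI (4 nM) added after 5 min compound pre-incubation at room temperature to dye-loaded HTR2A-CHO cells. Fluorescence followed for 3 min, sampled every second.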
% is set by controls: 0 for no effect and ±100 for the full control effect.

Sequence of KiSS-1 receptor (Homo sapiens) (Q969F8 whole entry, looked up): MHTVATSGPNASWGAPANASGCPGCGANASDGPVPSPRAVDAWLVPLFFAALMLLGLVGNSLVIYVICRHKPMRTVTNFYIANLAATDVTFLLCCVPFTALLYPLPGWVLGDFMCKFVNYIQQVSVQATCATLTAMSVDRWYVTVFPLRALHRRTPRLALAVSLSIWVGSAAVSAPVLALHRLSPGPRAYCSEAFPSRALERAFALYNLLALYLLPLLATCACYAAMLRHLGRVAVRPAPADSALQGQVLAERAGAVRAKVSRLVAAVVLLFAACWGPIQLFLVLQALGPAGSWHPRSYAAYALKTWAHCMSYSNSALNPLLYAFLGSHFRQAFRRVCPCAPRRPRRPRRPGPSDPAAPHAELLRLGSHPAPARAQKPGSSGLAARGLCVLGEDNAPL
Sequence of D(2) dopamine receptor (Homo sapiens) (P14416 whole entry, looked up): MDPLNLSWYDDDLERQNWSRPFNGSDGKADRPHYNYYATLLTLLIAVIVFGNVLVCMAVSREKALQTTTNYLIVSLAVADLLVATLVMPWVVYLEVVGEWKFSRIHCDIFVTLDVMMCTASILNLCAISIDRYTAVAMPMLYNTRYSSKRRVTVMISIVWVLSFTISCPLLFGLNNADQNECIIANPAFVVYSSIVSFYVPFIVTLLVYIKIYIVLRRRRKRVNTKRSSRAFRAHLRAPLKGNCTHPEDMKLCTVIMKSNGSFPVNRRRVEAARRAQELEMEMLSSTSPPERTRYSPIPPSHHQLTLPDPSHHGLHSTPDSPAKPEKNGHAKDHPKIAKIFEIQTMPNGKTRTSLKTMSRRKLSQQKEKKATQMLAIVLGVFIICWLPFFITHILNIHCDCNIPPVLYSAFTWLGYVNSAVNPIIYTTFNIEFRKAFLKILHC

Turning to `NS(=O)(=O)c1cc(C(=O)NN2C[C@H]3[C@H]4CCC(C4)[C@H]3C2)ccc1Cl`, the Potency entry in assay [1], in [2], in [3], in assay [6], in [7] and in [8] was “inactive” throughout. The Potency entry in assay [9], in assay [10], in assay [11], in [12], in assay [13] and in assay [14] was “inactive” throughout. In addition, the Potency entry in assay [15], in assay [16] and in assay [17] was “inactive” in each case. The outcome in assay [4] and in assay [5] was inactive.
For `FC(F)(F)c1ccc(Cl)cc1Cl`, the Potency result in [1], in [2], in assay [3], in [6], in assay [7] and in assay [8] was “inactive” in each case. In addition, the Potency result in assay [9], in assay [10], in assay [11], in assay [12], in assay [13] and in assay [18] was “inactive” throughout. For the same molecule, the Potency entry in assay [15], in [16] and in assay [17] was “inactive” throughout. The outcome in [4] and in assay [5] was inactive.
Take `Cc1nc2n(c(=O)c1CCN1CCC(C(=O)c3ccc(F)cc3)CC1)CCS2`: the Potency entry in [1], in assay [2], in [3], in assay [6], in [7] and in [8] was “inactive” in each case. The Potency result in [9], in [10], in assay [11], in assay [13], in [18] and in [19] was “inactive” each time. Also, the Potency result in assay [14], in assay [15] and in [16] was “inactive” throughout. Moreover, the outcome in assay [4] and in assay [5] was inactive.
Regarding `O=C(O)CCC(=O)C(=O)O`, the Potency entry in assay [1], in assay [2], in [3], in assay [6], in assay [7] and in assay [8] was “inactive” in each case. Also, the Potency result in assay [9], in assay [20], in [11], in [12], in assay [13] and in assay [18] was “inactive” throughout. In addition, the Potency result in [19], in assay [14], in [16] and in assay [17] was “inactive” each time. Moreover, the result in assay [4] and in assay [5] was inactive.
As for `CCCCCCCCOS(=O)(=O)O`, the Potency entry in assay [1], in assay [2], in [3], in assay [6], in [7] and in assay [8] was “inactive” each time. Further, the Potency result in [9], in assay [20], in assay [11], in [12], in [13] and in [18] was “inactive” each time. Also, the Potency result in assay [19], in [14] and in [16] was “inactive” in each case. Further, the result in assay [4] and in assay [5] was inactive.
On to `C=CC/C=C/C/C=C/C/C=C/C`, for which the Potency entry in [1], in assay [2], in [3], in assay [6], in [7] and in assay [8] was “inactive” in each case. Further, the Potency result in assay [9], in assay [20], in assay [11], in [12], in assay [13] and in assay [18] was “inactive” in each case. The Potency result in assay [19], in assay [14], in [15] and in assay [16] was “inactive” each time. In addition, the result in assay [4] and in [5] was inactive.
On to `COc1cc2nc(N3CCN(C(=O)c4ccco4)CC3)nc(N)c2cc1OC`, for which the figures for the activity change, negative = cytotoxicity in [1], in assay [9] and in assay [10] were -15.2% [at 19 µM], 0.442% [at 13.5 µM] and 24.1% [at 13.5 µM], respectively. Moreover, in [2], the activity, positive = activation is -0.0377% [at 19 µM]. For the same molecule, in assay [3], the activity change was -0.192% [at 11.8 µM, stronger effect = higher value]. Besides, the activation in assay [4] was 1.31% [at 15.8 µM]; in [5] it was 0.594% [at 11.8 µM]; in [6], -0.142% [at 13.5 µM]; in assay [7], 0.86% [at 13.6 µM]; in assay [18], -0.578% [at 19 µM]; in assay [16], 10.2% [at 19 µM]. For the same molecule, the Potency in assay [8] is 0.972 µM (active); in assay [14] it was 14.6 µM (active). Moreover, the activity change, negative = inhibition in [19] was 4.27% [at 18.9 µM]; in assay [17], 1.94% [at 18.9 µM].
